About 13,000 (27%) of roughly 48,000 compounds showed an effect of 50% or more. Some of the results follow.
What follows are molecules tested on Wolbachia pipientis (assay: Anti-Wolbachia Cell-Based Screen). Conditions: 5 µM.
Assay type: functional
Design: scale not given: in the data most compounds retested in dose-response had high values

Row | SMILES | Percent Effect [%]
1 | CN(Cc1ccccc1)C1COC2(CCN(Cc3nccs3)CC2)C1.O=C(O)C(F)(F)F (centres undefined) | 20.92
2 | CCN(Cc1ccc2c(c1)OCO2)Cc1nc(C)no1 | 5.817
3 | CC(C)n1cnnc1Cn1c(=O)ccc2ccccc21 | -18.72
4 | Cc1cccc2cc(CN3CCC(O)(CN4CCCC4)CC3)c(=O)[nH]c12 | -13.98
5 | CN(Cc1ccc(C2CC(=O)Nc3n[nH]cc32)o1)S(C)(=O)=O (centres undefined) | 5.804
6 | Cn1ccnc1C(=O)NC[C@H]1OC[C@@H]2CCN(S(C)(=O)=O)C[C@@H]21 | -43.59
7 | CCC(C(=O)NCCc1ccn(-c2ccccc2)n1)N1CCCC1=O (centres undefined) | 2.511
8 | Cc1nnc(SCCCNC(=O)Cc2ccc3c(c2)OCO3)s1 | -3.831
9 | CN1CCCN(C(=O)NCCOc2ccc3c(c2)OCO3)CC1 | 115.1
10 | Cc1ccc(S(=O)(=O)N2CCN(Cc3ccncc3)CC2)c(Cl)c1 | 109.7
11 | Cc1ncc(CC(=O)N2CCC3(CCC(=O)N(CCO)C3)CC2)c(=O)[nH]1 | 13.05
12 | COc1ccc(N(C)C(=O)C2CN(C)CCO2)cc1F (centres undefined) | 4.691
13 | O=C1NCCCCC1Sc1nnc(N2CCCC2)n1C1CC1 (centres undefined) | 5.697
14 | OCC1(Cc2ccc(Cl)cc2)CCN(Cc2ccccc2O)CC1 | -3.576
15 | Cc1nc(C)n(C2CCCN(C(=O)c3cccc4cn[nH]c34)C2)n1 (centres undefined) | 1.609
16 | COc1cc(C(=O)N2CC3(CCNCC3)c3cc(Cl)ccc32)ccn1.O=C(O)C(F)(F)F.O=C(O)C(F)(F)F | 123.4
17 | Cl.Nc1ncc(-c2csc(NC(=O)C[C@H]3COCCN3)n2)cn1 | 103.3
18 | O=C1CC2(CCN(Cc3cccs3)C2)CN1c1cccc(F)c1 (centres undefined) | 17.5
19 | O=C(C1CCOCC1)N1CC[C@@H](O)[C@@H]1Cc1ccccc1 | 90.42
20 | Cc1nn(C)c(C)c1CC(=O)N1CCC(N(C)c2cccnn2)CC1 | -21.95
21 | COc1c(CNCc2cccnc2N2CCOCC2)c(C)nn1C | 98.1
22 | CSCCC1c2nc[nH]c2CCN1Cc1ccnc2ccccc12 (centres undefined) | 14.89
23 | Cc1nc(C)n(C2CCCN(C(=O)c3cc4ccccc4n3C)C2)n1 (centres undefined) | 8.769
24 | c1ccc(COCCN2CCc3[nH]cnc3C2c2ccoc2)cc1 (centres undefined) | 3.153

Row | SMILES | Percent Effect [%]
25 | CN1CCCN(CCCNC2CCc3cc4c(cc32)OCCO4)CC1 (centres undefined) | -2.164
26 | CN(Cc1ccsc1)C(=O)c1ccc(C2CCCO2)s1 (centres undefined) | -3.526
27 | CCCC1SCCN1C(=O)c1ccc(-n2ncc(C#N)c2N)cc1 (centres undefined) | -7.11
28 | CCc1ccc(C2COCCN2C(=O)Nc2cccc(C(C)=O)c2)o1 (centres undefined) | -4.107
29 | CNc1ccnc(N2CCC(c3nnc(CN4CCCC4)n3C)CC2)n1 | 5.752
30 | CN1CCN(C2CCN(CCOc3ccc(Cl)cc3)CC2)C1=O | 110.5
31 | N#CCCN(CCC#N)C(=O)COC1CCCCC1 | -15.39
32 | Cn1ccc(C(=O)N2CCCC(n3cncn3)C2)cc1=O (centres undefined) | 3.949
33 | CCc1ncc(C(=O)N(C)CCc2nc3cc(OC)ccc3[nH]2)cn1 | 4.765
34 | Cc1cccc(S(=O)(=O)N2CCCc3c(c(=O)n(C)n3C)C2)c1 | -4.559
35 | CN(C)C(=O)c1cc(S(=O)(=O)N2CCCC2Cn2ccnc2)cn1C (centres undefined) | 11.52
36 | COc1ccccc1CNC(=O)C(C)N1CC(n2nc(C)cc2C)C1 (centres undefined) | -6.868
37 | COc1ccc(NC(=O)CSc2nc(C)cc(C)n2)cn1 | 9.531
38 | Cc1nc(CN2CCOC(CNc3cccnn3)C2)oc1C (centres undefined) | 3.025
39 | O=C(COC1CCCC1)N1C[C@@H]2COC[C@]2(COc2cccnc2)C1.O=C(O)C(F)(F)F | 91.64
40 | CCS(=O)(=O)CC(=O)Nc1c(C)cnn1Cc1cc(F)ccc1F | -26.81
41 | COCCN(C)C[C@@H]1CN(Cc2ccnc3ccccc23)C[C@@H]1CO | 90.52
42 | Cc1nccn1CCC(=O)N1CCC2(CCC(=O)N(CC3CC3)C2)CC1 | 117.2
43 | Cc1ccc2nc(C(=O)N(C)[C@@H]3CC[C@@H](N4CCCC4)[C@@H]3O)cn2c1 | 129
44 | COc1cc(N2C[C@H]3OCC[C@H]3[C@H](C(=O)NC3CC3)C2)ncn1 | -4.655
45 | COCCOC1CCN(C(=O)NCc2cc(C)oc2C)CC1 | 6.618
46 | OC(CNc1cncc(OCc2ccccc2)n1)c1ccco1 (centres undefined) | 3.469
47 | CC(C)NC(=O)NCc1ccccc1NS(=O)(=O)c1ccccc1 | 15.1
48 | CCn1c(C)nnc1CN(C)C1CCN(Cc2c(C)noc2C)C1 (centres undefined) | -8.892

Row | SMILES | Percent Effect [%]
49 | CC(C)=CCN1Cc2nnc(C3CCOCC3)n2C(Cc2c[nH]cn2)C1 (centres undefined) | -4.476
50 | N#Cc1ccccc1C(=O)N1CCC2(CC(=O)NC2=O)C1 (centres undefined) | -23.72
51 | O=C(NCc1cccs1)c1nc2c(o1)CN(CC1CC1)C2.O=C(O)C(F)(F)F | -6.948
52 | O=C(c1ccc[nH]1)N1CCCn2cnc(COCC3CC3)c2C1 | -13.58
53 | Cc1ncccc1CNCC1CCCN1c1cccnn1 (centres undefined) | 86.13
54 | COCCS(=O)(=O)N1CCN(c2cccc(O)c2)CC1 | 9.959
55 | CNC(=O)[C@@]12CCC3(CCN(S(C)(=O)=O)CC3)[C@@H]1CN(S(C)(=O)=O)C2 | 14.17
56 | COc1nc2ccn(CCc3cnccn3)c(=O)c2cc1C#N | -4.634
57 | CCn1ccnc1-c1nc2cc(S(=O)(=O)N3CCCC3)ccc2n1C | -1.841
58 | O=c1c2cnc(N3CCCCC3)nc2ccn1-c1ccccc1 | 8.71
59 | O=C(O)C(F)(F)F.c1ccc(CN2CCc3ncnc(-c4ccoc4)c3CC2)nc1 | -8.699
60 | O=C(O)C(F)(F)F.O=C1COC2(CCN(Cc3cccs3)CC2)CN1c1ccsc1 | 102.1
61 | Cc1cc(C)c(CNC(=O)NCc2nnc3n2CCCC3)c(=O)[nH]1 | -2.933
62 | COCC(=O)NCCC(=O)N1CCN(S(=O)(=O)c2cccc(Br)c2)CC1 | 2.832
63 | CCN1CCOCC2(CCCN(C(=O)c3ccccc3F)C2)C1.O=C(O)C(F)(F)F (centres undefined) | 106.1
64 | CCn1ccnc1CN1CCN(c2ncnc3ccsc23)CC1 | 18.95
65 | Cc1nc(C2(NCc3c(C)nn(C)c3N3CCOCC3)CCC2)no1 | -14.17
66 | CCOCC(=O)N1CCC(c2nc(-c3cccnn3)no2)CC1 | -10.28
67 | Cc1ccccc1CN(C)C(=O)CCc1nc(-c2nnc[nH]2)no1 | 4.436
68 | COCCC1(C(=O)NCCc2nncn2C2CC2)CCC1 | -3.297
69 | COc1ccc(OC)c(C(O)CN2CCN(c3cccc(C)c3)CC2)c1 (centres undefined) | 116.6
70 | O=C(N1CCCC(n2cncn2)C1)C1(c2ccc(Cl)cc2)CCC1 (centres undefined) | 129.1
71 | CCCOc1ccc2c(c1)OCC(C(=O)NC(C)Cn1ccnc1)=C2 (centres undefined) | 6.426
72 | CC(C)CNC(=O)c1cc2c(s1)CCN2S(C)(=O)=O | 101.5

Row | SMILES | Percent Effect [%]
73 | OC1CN(Cc2ccccc2)CCN(c2ccncc2)C1 (centres undefined) | 12.72
74 | Cc1nc(CN2CCC23CCN(Cc2ccco2)CC3)cs1 | 101.3
75 | OC1(CNc2ccc(Br)cn2)CCOCC1 | 9.923
76 | COc1ccc2c(c1)C1(CCN(Cc3ccncc3)CC1)N(C)CC2 | -5.195
77 | CCN(Cc1ccncc1)C1CCCN(Cc2ccc(F)cc2OC)C1 (centres undefined) | -6.511
78 | CCC[C@@H]1CN(C(=O)c2cc(-c3cccs3)n(C)n2)C[C@H]1NS(C)(=O)=O | 96.45
79 | CN(CC1Cc2ccccc2CN1C)C(=O)CSc1ccccn1 (centres undefined) | 0.2013
80 | O=C(O)C(F)(F)F.O=C1CC[C@]2(CC[C@@H](NC3CCOC3)CC2)N1Cc1ccccc1 (some centres undefined) | -11.81
81 | Cc1cc(C)c(Cn2cncn2)cc1CN1CC[C@H]2CC[C@@H](C1)N2 | 27.46
82 | CCn1c(Cn2cccn2)nnc1C1CCN(Cc2ccc(C)o2)CC1 | 4.312
83 | O=C(CSCC1CC1)N1CCc2[nH]nc(COc3ccccc3)c2C1 | 108.9
84 | COc1cccc2c1OCC(CNC(=O)CSc1nc(N)n[nH]1)C2 (centres undefined) | -2.891
85 | COc1ccc(C(=O)N2Cc3cc(C)ccc3OCC2CN(C)C)cc1.Cl (centres undefined) | 72.78
86 | O=C(NCC1(O)CCSCC1)c1ccoc1 | -3.908
87 | CC(C)(C)n1ncc2c(=O)[nH]c(N3CC(O)C3)nc21 | 23.02
88 | Cc1noc(C2CN(S(=O)(=O)C3CC3)Cc3ccnn3C2)n1 (centres undefined) | -3.92
89 | Cn1cccc1-c1cc(C(=O)N2CCCC2c2cccnc2)[nH]n1 (centres undefined) | -7.739
90 | CCOC(=O)C1CCN(Cc2csc(C(C)(C)C)n2)CC1 | -1.919
91 | Cc1cc(NC(=O)N(C)CCN2CCN(c3ccccc3)CC2)on1 | -6.324
92 | CC(OCC(F)(F)F)C(=O)NCCN(C)C (centres undefined) | -5.396
93 | CS(=O)(=O)NCC(=O)NC1CCc2nccn2C1 (centres undefined) | 17.97
94 | O=C(O)C(F)(F)F.c1ccc(CN2CCc3ncnc(C4CC4)c3CC2)cc1 | 85.35

From ChEMBL document CHEMBL3988442, “University of Dundee, Small-Polar-MMV Screening Library” (2021)
